Screening data as filed in PubChem.
A selection: hits, their analogues and other compounds. The true share with any hit is near 19%.
HT1080 IDH1KD tx = HT-1080 IDH1 knockdown cell toxicity (counter line). HT-1080 IDH1 knockdown viability, ATP luminescence, 48 h. Potency, µM (titrated, usually from 46.1 µM), for inactives: at the top dose activity, negative = toxicity, hits mostly cytotoxic. 360,000 tested, 2% active. AID 686971;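 note: 0% = DMSO wells and -100% = cell-free medium wells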
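Assay cells: HT-1080 with IDH1 knockdown, 750 per well, RPMI/5% FBS. Exposure: 48 h at 37 °C following 2 h pre-incubation. Read: CellTiter-Glo luminescence; fitted concentration-response, curve class assigned.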
TDP1 cell noCPT = qHTS for Inhibitors of human tyrosyl-DNA phosphodiesterase 1 (TDP1): qHTS in cells in absence of CPT | DT40 Tdp1-/- hTDP1 cells, no CPT, ATP luminescence, 48 h | Potency, µM (top dose mostly 46.2 µM), without a hit: top-dose activity change, negative = growth inhibition, actives largely listed as inhibitors | 420,000 tested, 15% active; note: nearly all actives have a fitted effect of over 55% in size
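Growth of hTDP1-complemented DT40 Tdp1-knockout cells is measured by ATP luminescence after at least 48 hr compound exposure at 37 °C, with DMSO substituting for the 20 nM CPT used in the parallel screen.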
KB-3-1 cytotox = kills parental KB-3-1 adenocarcinoma cells; KB-3-1 viability, CellTiter-Glo ATP luminescence, 72 h; Potency, µM (titrated, usually from 46.1 µM), actives largely listed as cytotoxic; 400,000 tested, 1.4% active; AID 1347075; note: nearly all actives have a fitted effect of over 60% in size
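Using CellTiter-Glo luminescence, growth of non-resistant KB-3-1 adenocarcinoma cells is assessed 72 h after pin-tool compound addition at 37 °C. Normalized responses across the concentration series yield fitted curves.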
KB-V1 cytotox = KB-V1 MDR subline cytotoxicity; KB-V1 MDR cells viability, CellTiter-Glo, 72 h; Potency, µM (top dose mostly 46.1 µM), actives largely listed as cytotoxic; 400,000 tested, 3.4% active; AID 1347076; note: nearly all actives have a fitted effect of over 60% in size
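Following 72 h at 37 degrees C with compound, KB-V1 cell viability was read by CellTiter-Glo luminescence, medium being phenol-red-free DMEM plus 10% FBS; concentration-response parameters came from normalized, curve-fitted qHTS data.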
DT40 TDP1 CPT = growth inhibition of DT40 Tdp1-/-;hTDP1 cells with camptothecin (screen for TDP1 inhibitors). chicken DT40 Tdp1-/-;hTDP1 cells + 20 nM CPT, ATP luminescence, 48 h. Potency, µM (series often up to 46.2 µM), for the others: at the highest dose activity change, negative = growth inhibition, actives largely listed as inhibitors. 420,000 tested, 12% active. AID 686979; note: nearly all actives have a fitted effect of over 55% in size
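Chicken DT40 Tdp1-/- cells complemented with human TDP1, 400 cells/well, exposed to compounds plus 20 nM camptothecin for at least 48 h at 37 C; viability read as ATP content by CellTiter-Glo luminescence.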
HT1080NT lethal = kills 2HG-producing HT-1080-NT fibrosarcoma cells. 360,000 tested, 1.6% active. HT-1080-NT fibrosarcoma viability, CellTiter-Glo ATP luminescence, 48 h. Potency, µM (titrated, usually from 46.1 µM), inactives show at the top dose activity, negative = less viability, usual class: cytotoxic;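 note: NT is the 2HG producing partner of a matched IDH1 knockdown line; 0% = DMSO-treated cells and -100% = media-only wells without cells; nearly all actives have a fitted effect of over 55% in size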
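Fibrosarcoma NT cells, 750 per well in 5% FBS RPMI, were exposed to compound for 48 hours. Viability: CellTiter-Glo luminescence.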
An asterisk follows results filed as active; [ ] = dose if it differs, or a comment. Calls come from the whole dose curve; as a rule, active = well fitted curve in the direction sought with a large enough effect; inconclusive = small, poorly fitted or top-dose-only effect, or another doubt; inactive = no such curve, though single readings can be large; an effect the other way counts as inactive or inconclusive. Unless noted, % is set by controls: 0 for no effect and ±100 for the full control effect; potency is the fitted concentration of half-maximal effect.

Screening Cc1cc(Cl)ccc1NC(=O)CCS(=O)(=O)c1ccc2c(c1)CC(C)N2C(=O)C1CC1 (stereo unspecified) returned TDP1 cell noCPT inconclusive and DT40 TDP1 CPT 11.6µM*.
Screening CCN1CCCC1CNC(=O)c1cnn(-c2ncc(C)c(-c3ccc(F)cc3)n2)c1C(C)C (stereo unspecified) returned TDP1 cell noCPT -16.1% and DT40 TDP1 CPT -2.7%[9.04 µM].
Screening C=CCn1c(-c2cccc(Cl)c2)n[nH]c1=S returned HT1080 IDH1KD tx 3.7%, TDP1 cell noCPT -18.5%, KB-3-1 cytotox inactive, KB-V1 cytotox inactive, DT40 TDP1 CPT 6.5% and HT1080NT lethal 16.1%.
COCCCNC(=S)N1CCN(c2nc(C)nc3sc4c(c23)CCCC4)CC1 was read as HT1080 IDH1KD tx -15.7%, TDP1 cell noCPT inconclusive, KB-3-1 cytotox inconclusive, KB-V1 cytotox inconclusive, DT40 TDP1 CPT 16.4µM* and HT1080NT lethal inconclusive.
`Cc1ccc(-c2nnc(Nc3ccccc3)c3ccccc23)cc1S(=O)(=O)NCc1nc2ccccc2[nH]1` gave TDP1 cell noCPT inconclusive, KB-3-1 cytotox inconclusive, KB-V1 cytotox inactive and DT40 TDP1 CPT inconclusive.
`Cn1nnc2c[n+](CC(=O)c3ccc4ccccc4c3)cc(Br)c21` gave HT1080 IDH1KD tx 20.6µM*, TDP1 cell noCPT 14.6µM*, KB-3-1 cytotox inconclusive, KB-V1 cytotox inactive, DT40 TDP1 CPT inconclusive and HT1080NT lethal inconclusive.
Cc1ccccc1-c1nc(P(=O)(c2ccccc2)c2ccccc2)c(N2CCOCC2)o1 was read as HT1080 IDH1KD tx -4.7%, TDP1 cell noCPT inconclusive, KB-3-1 cytotox inactive, KB-V1 cytotox inactive, DT40 TDP1 CPT inconclusive and HT1080NT lethal -6.4%.
For COc1ccc(S(=O)(=O)NC(=O)C2(C)CCN2C(=O)COc2ccc(Cl)cc2)cc1OC (stereo unspecified) the results were HT1080 IDH1KD tx 9.8%, TDP1 cell noCPT -1.5%, KB-3-1 cytotox inactive, KB-V1 cytotox inactive, DT40 TDP1 CPT 5.3% and HT1080NT lethal 27.7%.
CCc1ccc(S(=O)(=O)N(C(=O)Oc2ccccc2)c2ccc3oc(C)c(C(=O)OC)c3c2)cc1 was read as TDP1 cell noCPT 2.91µM* and DT40 TDP1 CPT 3.66µM*.
For CCOC(=O)C1=C(CC)Nc2ccccc2N=C1NC(=O)Nc1ccc(Cl)c(Cl)c1 the results were HT1080 IDH1KD tx inconclusive, TDP1 cell noCPT 2.59µM*, KB-3-1 cytotox inconclusive, KB-V1 cytotox inactive, DT40 TDP1 CPT 2.91µM* and HT1080NT lethal inconclusive.
For Cc1cc(Cl)c(S(=O)(=O)N2CCN(c3ccc(F)cc3)CC2)cc1OCC(=O)NC1CCCCC1 the results were HT1080 IDH1KD tx -22.9%, TDP1 cell noCPT 8.2µM*, KB-3-1 cytotox 0.731µM*, KB-V1 cytotox inconclusive, DT40 TDP1 CPT 11.6µM* and HT1080NT lethal inconclusive.
Screening Cc1c(C(=O)N2CCN(c3ccc([N+](=O)[O-])cc3)CC2)oc2ccccc12 returned HT1080 IDH1KD tx -0.9%, TDP1 cell noCPT 16.4µM*, KB-3-1 cytotox inactive, KB-V1 cytotox inactive, DT40 TDP1 CPT inconclusive and HT1080NT lethal 2.8%.
COC(=O)c1cc(NC(=O)CCc2c(C)nc3cc(-c4ccccc4)nn3c2C)cc(C(=O)OC)c1 was read as TDP1 cell noCPT 1.1%, KB-3-1 cytotox inactive, KB-V1 cytotox inactive and DT40 TDP1 CPT 7.3%.
CC(C)c1nc(SCC(=O)N2CCCCCC2)c2c(=O)n(C)c(=O)n(C)c2n1 was read as HT1080 IDH1KD tx 8.6%, TDP1 cell noCPT inconclusive, KB-3-1 cytotox inactive, KB-V1 cytotox inconclusive, DT40 TDP1 CPT inconclusive and HT1080NT lethal 8.4%.
For CC(=O)Nc1cccc(OCc2ccc(S(=O)(=O)Cc3ccccc3)cc2)c1 the results were HT1080 IDH1KD tx -6.7%, TDP1 cell noCPT 20.6µM*, KB-3-1 cytotox inactive, KB-V1 cytotox 18.4µM*, DT40 TDP1 CPT inconclusive and HT1080NT lethal -1.3%.
Screening COc1ccccc1N1CCN(C(=O)Cn2c(=O)n3nc(-c4cccc(C)c4)nc3c3ccccc32)CC1 returned TDP1 cell noCPT inconclusive, KB-3-1 cytotox inactive, KB-V1 cytotox inactive and DT40 TDP1 CPT inconclusive.
`Cc1cccc(N(CC(=O)NCc2ccccc2)S(C)(=O)=O)c1C` gave TDP1 cell noCPT -10.5%, KB-3-1 cytotox inactive, KB-V1 cytotox inactive and DT40 TDP1 CPT -23.5%.
For CC1CCc2nc3ncn(Cc4ccccc4C#N)c(=O)c3cc2C1 (stereo unspecified) the results were TDP1 cell noCPT inconclusive, KB-3-1 cytotox inactive, KB-V1 cytotox inactive and DT40 TDP1 CPT inconclusive.
For CN(C(=O)COC(=O)CCc1c[nH]c2ccccc12)C(c1ccccc1)c1ccccc1 the results were HT1080 IDH1KD tx -5.7%, TDP1 cell noCPT inconclusive, KB-3-1 cytotox inactive, KB-V1 cytotox inconclusive, DT40 TDP1 CPT inconclusive and HT1080NT lethal -2.4%.
CCCC1c2ccc(C)n2CCN1C(=O)Nc1ccccc1Cl (stereo unspecified) was read as HT1080 IDH1KD tx 5.3%, TDP1 cell noCPT 20.6µM*, KB-3-1 cytotox inactive, KB-V1 cytotox inactive, DT40 TDP1 CPT -27.7% and HT1080NT lethal -1.2%.
Screening O=C(CCN1CCc2ccccc2CC1)c1ccc2c(c1)OCCO2 returned HT1080 IDH1KD tx -0.8%, TDP1 cell noCPT 4.11µM*, KB-3-1 cytotox inactive, KB-V1 cytotox inconclusive, DT40 TDP1 CPT 4.61µM* and HT1080NT lethal -3.2%.
For O=C(CN1C(=O)C2(SCC(=O)N2c2ccccc2)c2ccccc21)NCc1ccccc1Cl (stereo unspecified) the results were KB-3-1 cytotox inactive and KB-V1 cytotox inactive.
For Cc1cc(Cl)ccc1OCC(=O)NCCOc1nc(N2CCOCC2)nc(N2CCOCC2)n1 the results were HT1080 IDH1KD tx 11.9%, TDP1 cell noCPT 20.6µM*, KB-3-1 cytotox inactive, KB-V1 cytotox inconclusive, DT40 TDP1 CPT inconclusive and HT1080NT lethal 3.2%.
